Sampled rows, rich in hits. Any-hit rate of the full collection: about 8%.
Lassa entry inh: qHTS for Inhibitors of binding or entry into cells for Lassa Virus | Lassa virus pseudotype entry inhibition, cell reporter | Potency, µM (titrated, usually from 37.9 µM), without a hit: at the top dose activity change, negative = inhibition, actives largely listed as inhibitors | hit rate 1.2% among 300,000 | AID 540256, 2011; calls by dose curve; tested in HEK293 cells; also: potency is read from the fitted curve at half-maximal effect; % is scaled to controls: 0 for no effect and ±100 for the full control effect; nearly all actives have a fitted effect of over 50% in size
HCV inhibitor: qHTS Assay for Inhibitors of Hepatitis C Virus (HCV); Potency, µM (top dose mostly 41.8 µM), inactives show top-dose activity change, negative = inhibition, hits mostly inhibitors; Huh7.5.1 HCVcc-Cre infection, luciferase reporter, 44 h; hit rate 3.4% among 340,000; active = well fitted inhibition curve with a large enough effect; inconclusive = small, poorly fitted or top-dose-only effect, or another doubt; inactive = no such curve, though single readings can be large or run the other way; also: potency is read from the fitted curve at half-maximal effect; % is scaled to controls: 0 for no effect and ±100 for the full control effect
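HCVcc-Cre virus at an moi near 0.5 was added right after compound to cells cultured 4 h from seeding (1,000 cells/well). Luciferase activity was determined 44 h later, 15 min after substrate addition at RT.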
SARS PLP yeast: qHTS of Yeast-based Assay for SARS-CoV PLP; AID 485353, 2010; S. cerevisiae expressing SARS-CoV PLpro, growth rescue; hit rate 0.19% among 330,000; Potency, µM (titrated, usually from 32.9 µM), inactives show at the top dose activity, positive = growth rescue, most hits filed as activators; calls by dose curve; also: potency is read from the fitted curve at half-maximal effect; 0% is about no effect; nearly all actives have a fitted effect of over 55% in size
FMDV antiviral: High Throughput Screening for Foot and Mouth Disease Virus Antivirals; FMDV antiviral cell-based qHTS; Potency, µM (highest dose often 57.9 µM), inactives show at the top dose activity change, negative = inhibition, hits mostly inhibitors; hit rate 1.2% among 410,000; calls by dose curve; tested in HEK293T cells; also: read-out not given here; potency is read from the fitted curve at half-maximal effect; % is scaled to controls: 0 for no effect and ±100 for the full control effect; nearly all actives have a fitted effect of over 45% in size
Marburg entry inh: qHTS for inhibitors of binding or entry into cells for Marburg Virus. Marburg virus pseudotyped entry inhibition, cell reporter. Potency, µM (top dose mostly 37.8 µM), for inactives: at the top dose activity change, negative = inhibition, usual class: inhibitors. hit rate 1.8% among 300,000; calls by dose curve; tested in HEK293 cells; also: potency is read from the fitted curve at half-maximal effect; % is scaled to controls: 0 for no effect and ±100 for the full control effect
HCMV inh: qHTS Assay for inhibitors of the human cytomegalovirus (HCMV); HFF cells, HCMV-luciferase reporter, 72 h; hits give low values; activity change, negative = inhibition, % at 57.5 µM; hit rate 4.5% among 410,000; AID 1259415, 2018; in the data active = activity change below about -60%; inconclusive = no clear call, values can overlap the other calls; inactive = above about -39%; also: % is scaled to controls: 0 for no effect and ±100 for the full control effect
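Two-dose cell screen: HFF monolayers treated with compounds and infected with luciferase-expressing HCMV at 1 PFU/cell, 72 h at 37C, then lysed for luciferase measurement.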
Starred values were filed as active, the others as inactive; ? = inconclusive; . = not tested or not shown; [ ] = another dose, or the depositor's remark.

SMILES | Lassa entry inh | HCV inhibitor | SARS PLP yeast | FMDV antiviral | Marburg entry inh | HCMV inh
Cc1cccc(NC(=O)CSc2nc3ccccc3c(=O)n2C)c1 | ? | 10µM* | -4.5% | ? | 7.08µM* | ?
Cc1ccc2c(c1)c(C)c(C)n2CC(O)Cn1nnc2ccccc21 (stereo not given) | ? | ? | -33.1% | -56.0% | 20.6µM* | -14.5
COc1cc(OC)c(NC(=O)CC(c2cccs2)N2Cc3ccccc3C2=O)cc1Cl (stereo not given) | -17.8%[46.1 µM] | . | . | 36.2% | . | -36.4
Cc1cccc(NC(=O)Cn2nc(C)c3nn(-c4ccc(Cl)cc4)c(C)c3c2=O)c1C | -5.5%[46.1 µM] | . | . | -26.4% | . | ?
CC(CCc1ccc(O)cc1)NCCC(c1ccccc1)c1ccccc1 (stereo not given) | ? | 14.1µM* | 4.5% | 24.8% | 7.08µM* | -10.1
C[CH2][Hg][S]c1ccccc1C(=O)O | . | -61.7% | . | 28.2µM* | . | -95.5*
COc1ccccc1CCNC(=O)Cn1ccc2cc(S(=O)(=O)N3CCCCC3)ccc21 | -23.9%[46.1 µM] | . | . | 0.7% | . | -8.2
CCc1ccc(-n2c(N3CCN(c4ccc(F)cc4)CC3)nc3ccccc3c2=O)cc1 | -28.5%[46.1 µM] | . | . | ? | ? | ?
O=C(c1ccc2c(c1)OCO2)C1CCCN(C2CCN(CCc3ccccc3)CC2)C1 (stereo not given) | ? | 3.55µM* | 1.3% | -8.3% | 7.08µM* | -13.7
N#Cc1ccccc1NC(=O)C1SC(=Nc2ccccc2)C(C(=O)Nc2ccc(Cl)cc2)=C1N (stereo not given) | ? | 10µM* | 0.2% | 0.0% | -5.3%[46.1 µM] | 25.3
O=C(CCN1CCOCC1)c1ccc2c(c1)OCCO2 | -15.0% | 11.2µM* | -114.9% | -3.3% | 3.6% | -26.3
CN(C)C=NC(=O)c1cc(C(=O)c2ccccc2Cl)c[nH]1 | 10.4% | 0.1% | 0.0% | -9.6% | 3.1%[46.1 µM] | 10.3
Cc1oc2ccc(O)c(CN(C)Cc3ccccc3)c2c1C(=O)Nc1cccc(C(F)(F)F)c1 | ? | . | . | ? | ? | -78.8*
C=CCn1c(O)c(N=NC(=S)Nc2ccccc2F)c2ccccc21 | . | 10µM* | -1.9% | -17.5% | . | -92.8*
COc1ccccc1-c1nc(NCCN2CCOCC2)c2ccccc2n1 | . | . | . | 3.6% | . | .
O=c1c(-c2ccccc2)c(O)c2ccccc2n1-c1ccccc1 | 10.5% | 10.1% | 0.6% | -4.5% | 8.9% | -63.8*
CCOC(=O)N1CCC(NC(=S)Nc2ccc3nc(N4CCN(CC)CC4)cc(C)c3c2)CC1 | . | -23.2% | -0.9% | -8.7% | . | -8.7
Cc1cccc(Cc2ccc3ncc(-c4cccc(C(N)=O)c4)n3n2)c1 | . | . | . | . | . | -72.0*
COc1ccc(NC(=O)CCc2c(C)nc3cc(-c4cccc(F)c4)nn3c2C)cc1Cl | 5.3%[46.1 µM] | . | . | -29.8% | 5.2%[46.1 µM] | -31.2
Cc1ccc(CNC(=O)c2cccn2-c2nnc(N3CCCCC3)s2)cc1 | 8.4%[46.1 µM] | . | . | ? | . | 0.0
Cc1ccnc(Sc2ccc([N+](=O)[O-])cn2)n1 | . | 21.3% | 0.1% | 31.3% | . | -95.6*
COc1cc(CNC2CCCCCCC2)cc(Cl)c1OCC(N)=O | . | -15.3% | 5.7% | -18.0% | . | 0.9
CSc1ccc(CSCC(=O)N2CCN(S(=O)(=O)c3ccc(C)cc3C)CC2)cc1 | . | 8.91µM* | 9.5% | ? | . | -19.6
CC(=O)Nc1ccc(N=c2cc([N+](=O)[O-])cc(Cl)n2O)cc1 | ? | 10µM* | -0.9% | 0.3% | ? | -85.0*
Cc1cc(C)c(NC(=O)C2CCN(c3nc4ccccc4n4cccc34)CC2)c(C)c1 | 2.1%[46.1 µM] | . | . | 18.3% | . | 31.6
SMILES | Lassa entry inh | HCV inhibitor | SARS PLP yeast | FMDV antiviral | Marburg entry inh | HCMV inh
Cc1cc(C)cc(NC(=O)C2CCCN(S(=O)(=O)c3cccc4nsnc34)C2)c1 (stereo not given) | -0.1%[46.1 µM] | . | . | -5.7% | 22.1%[46.1 µM] | 5.6
[O-][n+]1c2ccccc2c2n1CCN=C2c1ccc(Cl)cc1 | . | 17.9% | -0.9% | 19.5% | . | -0.7
CCOC(=O)[C@@](O)(C1C(=O)CC(C)(C)CC1=O)C(F)(F)F | . | . | . | . | 15.4%[46.1 µM] | .
Cc1cc(Nc2cccc(Br)c2)c2ccccc2n1 | -22.9% | 7.08µM* | . | ? | ? | -71.5*
CC(OC(=O)c1ccccc1NS(=O)(=O)c1cccc(N)c1)C(=O)N(C)Cc1ccccc1 (stereo not given) | ? | ? | -10.3% | 7.4% | ? | -72.1*
CCOc1ccc(OCC)c(NC(=O)CSc2nc3cccnc3n2C)c1 | -28.0% | 6.31µM* | -1.7% | 17.8µM* | -21.1% | -62.6*
Cc1ccc(C)c(N(CC(=O)Nc2cc(Cl)ccc2Oc2ccccc2)S(C)(=O)=O)c1 | ? | 1.0% | 0.5% | -24.0% | 12.6µM* | 4.1
CCN(CC)C(=S)NC(=O)Cc1ccccc1 | 0.1%[46.1 µM] | 21.6% | -0.8% | 40.6% | 1.0%[46.1 µM] | -20.2
Cc1ccc(-c2cn3nc(N4CCCC(C(=O)Nc5ccc(F)cc5)C4)sc3n2)cc1 (stereo not given) | ? | . | . | -1.8% | . | 0.0
Cc1ccc(C2(C)NC(=O)N(CC(=O)Nc3cc(S(=O)(=O)N4CCOCC4)ccc3C)C2=O)cc1 (stereo not given) | -17.3% | 7.3% | -14.2% | -24.8% | -4.4% | -101.1*
N#C/C(=C\c1c(Oc2ccc(F)cc2)nc2ccccn2c1=O)c1nc2ccccc2s1 | ? | . | . | -12.2% | ? | 0.0
CCc1nc2nc(C)cc(Nc3ccc(Br)cc3F)n2n1 | 13.4%[46.1 µM] | . | . | -18.0% | ? | -25.4
Cc1cc(Nc2cc(Cl)ccc2C)n2nc(Cc3ccccc3)nc2n1 | -15.7%[46.1 µM] | . | . | ? | -4.9%[46.1 µM] | -14.9
CC(C)CN(CCCNC(=O)c1cc(=O)[nH]c2ccc(S(=O)(=O)N3CCCC3)cc12)CC(C)C | 9.0%[46.1 µM] | . | . | -13.8% | . | -67.7*
O=C(CN(c1ccccc1)S(=O)(=O)c1ccccc1)NCCSc1nc2ccccc2s1 | -17.1% | -4.9% | 5.4% | 22.4µM* | ? | -20.5
COc1cc2c(cc1OC)[C@@H]1C(=O)c3ccc4c(c3O[C@@H]1CO2)C[C@H](C(C)C)O4 | ? | 0.316µM* | -2.9% | ? | 7.08µM* | -93.8*
O=C(c1cnccn1)N(CCO)C(c1ccc(-c2ccccc2)cc1)c1nc2ccccc2[nH]1 (stereo not given) | . | . | . | . | . | 56.7
C=CCCC(=O)N[C@H]1CC[C@@]23CCCN2C(=O)CCC[C@H]3[C@H]1Cc1ccccc1 | . | . | . | . | . | 26.5
CCOc1ccc(NC(=O)c2cnc3sc(N4CCOCC4)nn3c2=O)cc1 | 1.7%[46.1 µM] | . | . | -4.0% | . | -11.1
CCN(CC)c1ccc(/C=N/NC(=O)c2ccco2)c(O)c1 | . | ? | -6.7% | 61.6% | . | -103.5*

Bioassay records deposited in PubChem by National Center for Advancing Translational Sciences (NCATS).
